Screen size: about 53,000 sequences; about 3,700 (7%) were called active. This is one part of a sample in which actives are shown more often than they occur.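 The calls were made as follows: active = gene knockdowns whose robust z-score for IL-1 alpha signal is at least 2 or at most -2, so actives lie on both sides; inactive = the rest.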

The assay can be described thus: Components of the Cytosolic LPS Sensing Pathway: Gene Identification via Genome-wide siRNA Screen.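 Also: robust z of the log signal after scaling to non-targeting control siRNA wells of the plate.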 Conditions: RAW264.7 macrophages, IL-1a HTRF, actives lie on both sides, screened at 100 nM (by protocol), cells primed 5 h with Pam3CSK4 first. Put shortly:
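Three distinct siRNAs per gene were tested singly at 100 nM in RAW264.7 macrophages. Following Pam3CSK4 priming and 24 hour LipidA transfection, IL-1a secretion was read by HTRF.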
For orientation: Time-resolved FRET reads energy transfer from a long-lived donor to a nearby acceptor.
In the case of “CGGCGGUGUGUUGUUUUAGTT against Hmces”, the z-score is 0.36 (inactive).

For UGUUACUGGACUCUCCACATT against Olfr320, the z-score is 0.372 (inactive).

Take GGUCUCACAAAAACAGUUCTT against Casq2: the z-score was -0.317 (inactive).

With GGGAUCCUCUUGACAUUCCTT against Epdr1, the z-score is 3.87 (active).

Take GGGCAUCUUGUAUAUCUGGTT against Spata33: the z-score is 0.363 (inactive).

Turning to CCUGCUCUAUGGCAGAACGTT against Nkx2-4, the z-score was 0.992 (inactive).

As to GGGUGCUCUGAAGAAGCAATT against Olfr488, the z-score is -2.04 (active).

With CCUGAACGUGAGUGGAGAATT against Man1c1, the z-score is -0.8 (inactive).

In the case of GGCGACCACUUUGUCUACATT against Plekhg3, the z-score was 1.1 (inactive).

Regarding GGAUCAGGAAGUAAACUUCTT against S100a6, the z-score was 2.57 (active).

Consider GUGACCUCAUCCAGAAAAUTT against Vmn1r190-ps, for which the z-score is -0.613 (inactive).

On to GGGAGAUCUCUCACAGAUCTT against Gja10, for which the z-score was 1.41 (inactive).

For GGUCAAGUCAGCAUUCCUGTT against Hspbp1, the z-score was -1.78 (inactive).

Turning to GGUAGAAGCAGAGUUACCATT against Spata32, the z-score is -1.64 (inactive).

Take GGUCUCAAAGAAAUCUGUATT against Bcap29: the z-score was -2.4 (active).

Consider CGAUGACAUCAGGAUUGUUTT against Adgrg7, for which the z-score is -0.124 (inactive).

Turning to GCUGGAGAACCUCCCUAAATT against Mrps33, the z-score was 1.14 (inactive).

As to CGGUGCGAUCUCUCAAAGUTT against Cryba4, the z-score is 2.97 (active).

GGUGCCUUUCUGCUUUUGATT against Spink12: the z-score was 1.87 (inactive).

Regarding GGAAUUCUACCUGAAAAUCTT against Arel1, the z-score was 0.122 (inactive).

As for GGACAGGUGUCGAUCAAACTT against Zfp280c, the z-score was 0.0987 (inactive).

On to GGUAGCAGACAGCUACCCUTT against Tnfsf15, for which the z-score is 0.405 (inactive).

As for GGUGCUAAAGGACAUAGGUTT against Tmem177, the z-score is 3.27 (active).

For GCAGUGUCCAAAGCACUUUTT against Slc6a9, the z-score is -1.14 (inactive).

Turning to CGGAUUCACAAGAACACCUTT against Pramel12, the z-score is -0.157 (inactive).

As for GGAGAUCCGUCGAAUCAACTT against Anxa4, the z-score was 3.19 (active).

Turning to “GGCAGUGGCUUGGAUAAAUTT against Amdhd2”, the z-score was -0.609 (inactive).

As for GGUCGCUAUUAAGAUCAUUTT against Mark4, the z-score was 0.491 (inactive).

In the case of GGCUCACAAUUGCUGUGUATT against Psg23, the z-score was -0.566 (inactive).

For the sequence GGAAACUUAAGCAAAUUCUTT against Gprc6a, the z-score is 3.11 (active).

For the origin of these results see PubChem BioAssay AID1508600 (Functional Genomics Laboratory (NCATS/FGL), 2020).
